High-throughput results from PubChem BioAssay.
In the library only some 2.2% were active in any assay of this set; here they are far more common.
TWEAK Fn14 block: TWEAK-Fn14 signaling inhibition; TWEAK-stimulated Fn14 reporter cells, luciferase luminescence, 8 h; AID 1159606; inhibition, % at 10 µM; 360,000 tested, 2% active; in the data active means inhibition above about 50%
LGR2 inh: blocks bursicon-induced cAMP signaling via Drosophila LGR2; inhibition, % at 9.99 µM; HEK293 LGR2, CRE-luciferase, bursicon-stimulated, 4 h; 380,000 tested, 0.35% active; AID 720647;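 active means drop in luminescence signal, shown as inhibition above about 50% in the replicate tests, limit read from the data, passing the limit was not always enough; inconclusive means probably only some replicates passing the limit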;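 further: agonist challenge used bursicon conditioned medium at about half maximal strength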
TROY NFkB inh: blocks TROY-dependent signaling in reporter cells; Q293 LMP1-TROYcd NF-kB luciferase reporter, 4 h; inhibition, % at 10 µM; 360,000 tested, 0.98% active;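 active means compounds whose plate-normalised and pattern-corrected inhibition of the luciferase reporter signal at the single screening dose is 50% or more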
HSP90 refold inh: HSP90 refolding inhibition in rabbit reticulocyte lysate. luciferase refolding luminescence, 3 h. inhibition, % at 5.6 µM. 290,000 tested, 0.91% active;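 active means inhibition above the screen-wide mean plus 3 SD, computed separately per campaign, cut at about 16% in these data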;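 further: 0% = DMSO wells and 100% = 60 µM geldanamycin wells; inhibitors lower the luminescence because luciferase stays unfolded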
HSP90 inh confirm: HSP90 inhibition, confirmation assay | shares compounds with HSP90 refold inh | rabbit reticulocyte lysate, luciferase refolding luminescence, 3 h | inhibition, % at 5.9 µM | 2,300 tested, 64% active | AID 1846; in the data active means inhibition above about 18%;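 further: 0% = vehicle wells and 100% = reference inhibitor wells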
FLuc counter: blocks native firefly luciferase in HSP90 counter-screen | shares compounds with HSP90 refold inh | purified native firefly luciferase, luminescence | inhibition, % at 5.9 µM | 2,300 tested, 48% active | AID 1847;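 active means inhibition above the mean inhibition of all tested sample wells plus 3 SD, cut at about 10% in these data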;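 further: 0% = DMSO with luciferase and 100% = wells lacking luciferase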
Target sequence (P08659 whole entry, looked up): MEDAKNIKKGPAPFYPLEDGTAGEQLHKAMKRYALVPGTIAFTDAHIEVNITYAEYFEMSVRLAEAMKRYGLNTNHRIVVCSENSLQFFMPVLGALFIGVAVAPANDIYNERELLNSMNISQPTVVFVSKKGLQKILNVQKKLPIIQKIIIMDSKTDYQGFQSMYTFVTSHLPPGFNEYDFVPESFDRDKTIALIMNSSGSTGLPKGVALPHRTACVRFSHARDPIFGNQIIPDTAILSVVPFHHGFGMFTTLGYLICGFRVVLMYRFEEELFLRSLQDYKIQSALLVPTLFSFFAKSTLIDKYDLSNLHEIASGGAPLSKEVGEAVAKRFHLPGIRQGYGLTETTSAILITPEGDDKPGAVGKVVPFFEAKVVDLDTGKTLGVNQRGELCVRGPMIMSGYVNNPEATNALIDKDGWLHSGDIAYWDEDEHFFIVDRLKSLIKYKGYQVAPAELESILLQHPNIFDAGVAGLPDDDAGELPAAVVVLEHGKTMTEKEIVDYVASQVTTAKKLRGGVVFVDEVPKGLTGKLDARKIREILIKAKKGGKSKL
The depositor's hits bear a star; ? = inconclusive; · = no result given.

SMILES	TWEAK Fn14 block	LGR2 inh	TROY NFkB inh	HSP90 refold inh	HSP90 inh confirm	FLuc counter
C[C@@H]1CN([C@@H](C)CO)C(=O)c2cc(NC(=O)Nc3cccc4ccccc34)ccc2O[C@@H](C)CCCCO[C@H]1CN(C)Cc1ccc2c(c1)OCO2	·	5	·	·	·	·
CCOC(=O)CNC(=O)CSc1ccc2nnc(-c3ccc(F)cc3)n2n1	-3	10	-9	3	·	·
O=C(O)c1cccc(Nc2ccnc(Nc3cccc(C(=O)O)c3)n2)c1	-12	90*	-75	37*	40*	58*
C[C@@H]1CN([C@H](C)CO)C(=O)c2cc(NC(=O)Nc3ccccc3)ccc2O[C@H]1CN(C)Cc1ccccc1	·	-17	·	·	·	·
CCC(=O)N(C1=C(NC(C)C)C(=O)c2ccccc2C1=O)C(C)C	6	13	9	-2	·	·
CO[C@@H]1CN(C)C(=O)c2cc(NC(=O)CC(F)(F)F)ccc2OC[C@H](C)N(C(=O)C2CCOCC2)C[C@@H]1C	·	-12	·	·	·	·
C[C@H]1CN([C@@H](C)CO)C(=O)c2cc(NS(=O)(=O)c3ccc(F)cc3)ccc2O[C@H]1CN(C)C	·	3	·	·	·	·
Cc1noc(C)c1NC(=O)N(C)C[C@H]1Oc2ccc(NC(=O)NC(C)C)cc2CC(=O)N([C@H](C)CO)C[C@H]1C	·	-28	·	·	·	·
COCC(=O)Nc1ccc2c(c1)C(=O)N(C)C[C@H](OC)[C@H](C)CN(CCc1ccccc1)[C@H](C)CO2	·	-31	·	·	·	·
COc1ccc(NC(=S)Nc2ccc3nsnc3c2)cc1	-4	-47	-35	43*	4	-21
CCCC(=O)Nc1ccc2c(c1)OC[C@H](C)N(C(=O)C1CCCC1)C[C@H](C)[C@@H](OC)CN(C)C2=O	·	-7	·	·	·	·
COc1ccc(OC(=O)Nc2ccc([N+](=O)[O-])cc2OC)cc1	-3	5	16	20*	0	-13
O=C1COc2ccc3ccccc3c21	9	3	48	25*	6	-3
C[C@@H]1CN([C@@H](C)CO)C(=O)Cc2cc(NC(=O)c3ccncc3)ccc2O[C@H]1CN(C)Cc1ccc(Oc2ccccc2)cc1	·	16	·	·	·	·
CCC(=O)c1ccc(OCc2ccc(C(=O)OC)cc2)cc1	15	-27	-40	30*	62*	-3
CN(c1ccccc1)S(=O)(=O)c1cccc(NC(=O)c2cccc(C#N)c2)c1	42	9	46	·	·	·
CNC(=S)N/N=C/c1ccc(-c2cccc(C(=O)O)c2)o1	-35	65*	-45	26*	15	0
O=C(N/N=C/c1cc(Br)c(O)c(Br)c1O)c1cccnc1	-5	7	-2	1	·	·
Cc1nc(SCc2nc3ccc(Cl)cc3[nH]2)c2oc3ccccc3c2n1	-13	·	17	·	·	·
O=C(COc1ccc2ccccc2c1)Nc1nccs1	75*	73*	-28	23*	54*	49*
CC(=NC1CCCC1)c1c(C)[nH]n(-c2nc3ccccc3s2)c1=O	42	·	42	19*	19*	1
CO[C@H]1CN(C)C(=O)c2ccc(NC(=O)NC(C)C)cc2OC[C@@H](C)N(Cc2cncnc2)C[C@@H]1C	·	-7	·	·	·	·
Cc1cc(O)c(S(=O)(=O)c2ccccc2)c(C)c1NS(=O)(=O)c1ccccc1	3	-11	-30	18*	21*	-8
C[C@@H]1CCCCO[C@@H](CN(C)C(=O)Cc2ccccc2)[C@H](C)CN([C@@H](C)CO)C(=O)c2cc(NC(=O)Nc3cccc4ccccc34)ccc2O1	·	20	·	·	·	·
Cc1ccc(OCc2nc(-c3ccccn3)no2)c(Br)c1	85*	·	36	40*	65*	61*
SMILES	TWEAK Fn14 block	LGR2 inh	TROY NFkB inh	HSP90 refold inh	HSP90 inh confirm	FLuc counter
O=C(CSc1cn(CCNC(=O)c2ccc3ccccc3c2)c2ccccc12)NCc1ccco1	60*	16	42	19*	22*	-1
O=C(Nc1nc2cc3c(cc2s1)OCCO3)c1cccs1	89*	76*	61*	39*	62*	59*
COc1ccc(NC(=O)CCNC(=O)Cn2ccc3ccccc3c2=O)cc1OC	24	·	-5	-5	·	·
Cc1cc(C(=O)COC(=O)c2ccc[nH]c2=O)c(C)n1C1CC1	31	3	19	6	·	·
CC(=O)Nc1ccc2c(c1)OCCO2	6	3	7	-1	·	·
CS(=O)(=O)Nc1ccc2c(c1)[C@@H]1C[C@H](CC(=O)NCc3ccc(Oc4ccccc4)cc3)O[C@@H](CO)[C@@H]1O2	·	15	·	·	·	·
CN(C)S(=O)(=O)c1ccc(NC(=O)CSc2nc3ccccc3n2-c2ccccc2)cc1	47	13	2	1	·	·
Cn1nc(-c2ccc(Cl)cc2)nc2c(=O)n(C)c(=O)nc1-2	·	·	·	95*	97*	90*
COCC(C)N=C1NN=C(c2cc(C)n(Cc3ccccc3Cl)c2C)CS1 (stereo unspecified)	45	2	38	34*	65*	55*
CCOc1ccccc1C=C1CCc2ccccc2C1=O	-28	-25	-25	·	·	·
C/C(=C\c1ccccc1)C(=O)Nc1ccc(Cl)cn1	28	-29	-26	18*	25*	21*
CCOC(=O)/C(=N\Nc1ncnc2ccccc12)c1ccc(OC)cc1	41	-13	-19	18*	23*	-28
Cc1ccc(/C=C2\SC(=S)N(CCCC(=O)Nc3ccccn3)C2=O)cc1	79*	·	68*	34*	39*	-18
N#Cc1ccccc1OCCn1cncn1	4	11	6	5	·	·
Cc1cc(C(=O)N/N=C/c2ccc3ccccc3c2)n[nH]1	-7	-14	1	36*	-10	-27
O=C(Nc1ccc2c(c1)OCCO2)c1cc2ccccc2o1	31	?	2	24*	39*	26*
COc1ccc(N2C(=O)c3ccccc3NC23CCCC3)cc1	13	-6	-7	19*	2	-6
Cc1cc(NO)nc(-c2ccc(Br)cc2)n1	8	·	-16	81*	79*	-17
COc1ccc(C(=O)Nc2ccc3ccccc3c2)cc1	72*	74*	32	34*	63*	53*
COc1cccc(C(=O)Nc2nnc(C(C)C)s2)c1	49	·	-5	22*	34*	22*
N#Cc1c(Cl)cccc1N1CCCC1	-16	·	8	-4	·	·
CC(=O)CSc1ccc(-c2nc3cc(C)c(C)cc3[nH]2)cn1	102*	98*	88*	69*	91*	57*
CCOc1ccc(NC(=O)Nc2cccc(C(=O)O)c2)cc1	23	105*	-53	89*	90*	85*
CC=Cc1ccc2n(c1=O)C[C@H]1[C@H](CO)[C@@H](C(=O)NC3CCC3)N(C(=O)C3CCC3)[C@@H]21 (mixture of isomers)	·	19	·	·	·	·
CO[C@H]1CN(C)C(=O)c2ccc(NC(=O)C3CCCC3)cc2OC[C@H](C)N(CCC(F)(F)F)C[C@@H]1C	·	16	·	·	·	·
